# Counter-ions that a name gives are not always drawn.
# Legend:
# [1] = biological target: IKZF1 (dCK*-IKZF1 fusion in HEK293FT) (UniProt Q13422); assay: inhibition of IKZF1 HTRF signal (DMSO = 0%, pomalidomide 10 uM = 100%); higher = lower IKZF1 protein level; conditions: compound concentration: 5 uM, overnight (~20 h)
# Procedure, shortened: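 After overnight treatment at 37 °C with 5 μM compound in single wells, HEK293FT cells (2000/well, 384-well) stably expressing an IKZF1 fusion were lysed for 30 min at room temperature. A commercial HTRF total-IKZF1 antibody kit was incubated with the lysate overnight, and the time-resolved FRET ratio at 665/620 nm was corrected for background. Data are given as percent inhibition of IKZF1 signal relative, on each plate, to vehicle and a reference degrader, set at 0% and 100% respectively.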
# HEK293FT dCK*-only = assay: relative growth in counter assay (no AraC = 100%, AraC + DMSO = 0%); higher = more growth rescue independent of IKZF1; conditions: compound concentration: 5 uM; AraC concentration: 0.3 uM; overnight pretreatment + 4 days AraC
# Procedure, shortened: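 Counter assay in HEK293FT cells expressing dCK* alone (300/well, 384-well). Cells received 5 μM compound 2 h after seeding, then after overnight at 37 °C a nucleoside suicide substrate at 0.3 μM plus medium for 4 days. On day 5, Hoechst 33342-stained nuclei were counted by imaging. Relative growth was normalised per plate to wells without suicide substrate (100%) and substrate plus vehicle (0%).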
# HEK293FT dCK*-IKZF1 = assay: relative growth recovery (pomalidomide 10 uM = 100%, DMSO = 0%); higher = more growth rescue (IKZF1 fusion degradation); conditions: compound concentration: 5 uM; AraC concentration: 0.3 uM; overnight pretreatment + 4 days AraC
# Procedure, shortened: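 Means of duplicates from different days are given for growth recovery, normalised per plate against a reference degrader and vehicle. The reference degrader set the 100% level and vehicle the 0% level. HEK293FT cells stably expressing a deoxycytidine kinase–IKZF1 fusion (300/well, 384-well) received 5 μM compound 2 h after seeding and, after overnight at 37 °C, 0.3 μM of a nucleoside suicide substrate plus medium for 4 days. Nuclei stained with Hoechst 33342 were then counted by whole-well imaging on day 5.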
# IKZF1 (dCK*-IKZF1 fusion in HEK293FT), sequence (Q13422 whole entry, looked up, the tested form may be a part): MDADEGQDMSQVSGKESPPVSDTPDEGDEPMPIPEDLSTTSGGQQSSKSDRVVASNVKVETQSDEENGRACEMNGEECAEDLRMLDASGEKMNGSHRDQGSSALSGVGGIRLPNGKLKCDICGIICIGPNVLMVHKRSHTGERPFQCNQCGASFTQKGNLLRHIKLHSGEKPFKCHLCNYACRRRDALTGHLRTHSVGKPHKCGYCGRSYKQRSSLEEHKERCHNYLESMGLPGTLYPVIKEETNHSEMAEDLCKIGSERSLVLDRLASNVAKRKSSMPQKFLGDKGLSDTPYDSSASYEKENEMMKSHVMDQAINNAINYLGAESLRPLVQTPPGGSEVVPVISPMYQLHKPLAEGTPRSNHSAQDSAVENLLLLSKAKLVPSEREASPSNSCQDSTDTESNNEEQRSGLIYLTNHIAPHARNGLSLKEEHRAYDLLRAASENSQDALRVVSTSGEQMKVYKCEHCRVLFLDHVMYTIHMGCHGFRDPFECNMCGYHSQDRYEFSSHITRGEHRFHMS
Structure (SMILES),inhibition of IKZF1 HTRF signal [1] [%],relative growth in counter assay (HEK293FT dCK*-only) [%],relative growth recovery (HEK293FT dCK*-IKZF1) [%]
O=C(c1ccc(Nc2nccc(-c3cc4ccccc4s3)n2)cc1)N1CCC(N2CCCC2)CC1,-31.3,-35.2,-14.3
OC1=C(C[C@]([C@](CO)=O)(O)C[C@@H]4O[C@@]5([H])C[C@H](N)[C@H](O)[C@H](C)O5)C4=C(O)C3=C1C(C2=CC=CC(OC)=C2C3=O)=O [doxorubicin],-9.64,-35.2,-13.8
O=S(=O)(O)CCCS(=O)(=O)O,17.9,1.16,-1.31
NC1CC(O[C@H]2C[C@@]([C@@](C)=O)(O)CC3=C2C(O)=C5C(C(C4=CC=CC(OC)=C4C5=O)=O)=C3O)OC(C)C1O (stereo partly drawn) [daunorubicin],22,-35.4,-14.9
NC(=O)Nc1sc(-c2ccc(F)cc2)cc1C(N)=O,-33.5,-26.8,-9.27
CC(CN(C)C)CN1c2ccccc2Sc2ccccc21 (stereo not drawn) [trimeprazine],15.3,7.5,-1.37
CC[C@]1(O)C[C@@H]2C[N@@](CCc3c([nH]c4ccccc34)[C@@](C(=O)OC)(c3cc4c(cc3OC)N(C)[C@H]3[C@@](O)(C(=O)OC)[C@H](OC(C)=O)[C@]5(CC)C=CCN6CC[C@]43[C@@H]65)C2)C1.O=S(=O)(O)O [Vinblastine (sulfate)],-4.41,-34.3,-11.4
Oc1c(I)cc(Cl)c2cccnc12,-2.15,-3.3,-3.28
Cc1nc(-c2cccnc2)sc1C(=O)Nc1ccccc1-c1cn2c(CN3CCOCC3)csc2n1,6.43,-2.87,-0.27
CSc1ccc2c(c1)N(CCC1CCCCN1C)c1ccccc1S2 (stereo not drawn) [Thioridazine HCl],-1.96,-2.48,-2.37
CN(C)C(=O)C(CCN1CCC(O)(c2ccc(Cl)cc2)CC1)(c1ccccc1)c1ccccc1,-14.4,0.63,-0.755
C=C1/C(=C\C=C2/CCC[C@]3(C)[C@@H]([C@H](C)/C=C/C=C/C(O)(CC)CC)CC[C@@H]23)C[C@@H](O)C[C@@H]1O [Seocalcitol],-23.4,14.2,6.88
CCN(CC)CCCC(C)Nc1nc(C)cc(Nc2ccc3nc(C)cc(N)c3c2)n1 (stereo not drawn),-45.1,-7.4,0.345
Nc1nc(=O)n([C@H]2C[C@H](O)[C@@H](CO)O2)cc1F [5-Fluoro-2'-deoxycytidine],-4.07,-26.3,-8.98
O=C(/C=C/c1cccnc1)c1ccncc1,-25,-28.4,-6.42
Cc1cc(/C=C2\SC(=O)N(c3ccccc3)C2=O)c(C)n1-c1cccnc1,-32.6,-4.98,0.895
Cc1ccc(S(=O)(=O)NC(=O)NN2CC3CCCC3C2)cc1 (stereo not drawn),-29.9,3.82,1.34
CC1=C(C(=O)OC(C)C)C(c2cccc([N+](=O)[O-])c2)C(C(=O)OC2CN(C(c3ccccc3)c3ccccc3)C2)=C(N)N1 (stereo not drawn) [Azelnidipine],10.4,12.8,0.07
CCN(CC)CCCCC(NC(=O)c1ccc([N+](=O)[O-])cc1)c1ccccc1 (stereo not drawn) [nibentan],-51.4,11.1,1.83
O=C1N(c2ccccc2)c2ccccc2C1(Cc1ccncc1)Cc1ccncc1 [linopirdine],-39.8,-2.22,-3.48
COCCOC(=O)C1=C(C)NC(C)=C(C(=O)OC/C=C/c2ccccc2)C1c1cccc([N+](=O)[O-])c1 (stereo not drawn) [cilnidipine],-8.24,-4.05,-0.035

Structure (SMILES),inhibition of IKZF1 HTRF signal [1] [%],relative growth in counter assay (HEK293FT dCK*-only) [%],relative growth recovery (HEK293FT dCK*-IKZF1) [%]
C/C(=N/Nc1nnc2c(n1)[nH]c1c(C)cccc12)c1ccccn1,45.9,-33,-12.6
COc1cc(N2CCN(C)CC2)ccc1Nc1nccc(-c2cn(C)c3cnccc23)n1,-30.7,-9.1,-0.12
COc1ccc(Cl)cc1C(=O)NCCc1ccc(C(=O)O)cc1 [meglitinide],-37.6,-0.23,-1.25
CC1=C(/C=C/C(C)=C/C=C/C(C)=C/C=C/C=C(C)/C=C/C=C(C)/C=C/C2=C(C)CCCC2(C)C)C(C)(C)CCC1,-23.6,-13.6,-1.69
CC(C)(C)c1ccc(C(O)CCCN2CCC(C(O)(c3ccccc3)c3ccccc3)CC2)cc1 (stereo not drawn),-24.6,-9.63,-1.42
CCCCCCCCCCCCCCCC[N+](C)(C)CCN(Cc1ccc(OC)cc1)c1ncccn1 [thonzonium bromide],21,-31,-10.3
CCC1/C=C(\C)CC(C)CC(OC)C2OC(O)(C(=O)C(=O)N3CCCCC3C(=O)OC(/C(C)=C/C3CCC(O)C(OC)C3)C(C)C(O)CC1=O)C(C)CC2OC (stereo not drawn) [Ascomycin (FK520)],4.12,22.2,13.5
Cc1c(-c2ccccc2F)[nH]c(N)c1C#N,-50.1,0.99,0.445
CCc1oc2ccccc2c1C(=O)c1cc(Br)c(O)c(Br)c1,11.6,-6.05,-2.28
CCCCC1C(=O)N(c2ccccc2)N(c2ccc(O)cc2)C1=O (stereo not drawn),-36.3,-34.9,-12.7
Nc1ccc(/N=N/c2ccccc2)c(N)n1,-28.9,-3.22,-1.03
c1ccc(CNc2nc(NCc3ccccc3)c3ccccc3n2)cc1,-15.7,-18.5,-4.85
Nc1nc(N)c2nc(-c3ccccc3)c(N)nc2n1,3.18,-11,-5.46
ClC1=CC=CC(NC2=C3C(N(C(C)C)C=N3)=NC(N[C@H]([C@@H](C)C)CO)=N2)=C1 [purvalanol-a],-35.2,2.99,-1.66
CN1C(=O)/C(=C2/C(=O)Nc3ccccc32)c2ccccc21 [Meisoindigo],-22.1,-7.74,-3.15
NS(=O)(=O)c1cc2c(cc1Cl)NC(C(Cl)Cl)NS2(=O)=O (stereo not drawn),19.3,-3.14,-3.58
CCCCOc1ccc(-c2cncc(C(=O)NCc3cccnc3N3CCOCC3)c2)cc1Cl,-19.5,-0.15,4.37
COc1ccc(-c2nc3cc(C4=NNC(=O)CC4C)ccc3[nH]2)cc1 (stereo not drawn) [Pimobendan (Vetmedin)],-8.62,-0.97,-0.495
CO/N=C1\C[C@]2(C[C@@H]3C[C@@H](C/C=C(\C)C[C@@H](C)/C=C/C=C4\CO[C@@H]5[C@H](O)C(C)=C[C@@H](C(=O)O3)[C@]45O)O2)O[C@H](/C(C)=C/C(C)C)[C@H]1C,-19.4,-0.37,-1.09
O=C(Nc1ccc(Cl)cc1)Nc1ccc(Cl)c(Cl)c1 [Triclocarban],15.1,3.72,-1.68
O=C(NCCO[N+](=O)[O-])c1cccnc1,-26.3,-5.9,-1.74

Structure (SMILES),inhibition of IKZF1 HTRF signal [1] [%],relative growth in counter assay (HEK293FT dCK*-only) [%],relative growth recovery (HEK293FT dCK*-IKZF1) [%]
CC1(C)Oc2ccc(C#N)cc2[C@@H](N2CCCC2=O)[C@@H]1O.CC1(C)Oc2ccc(C#N)cc2[C@H](N2CCCC2=O)[C@H]1O [levcromakalim],-32.9,4.22,-0.84
O=C(OC)C1=C(C)NC(C)=C(C(OCCCN3CCC(C4=CC=CC=C4)(C5=CC=CC=C5)CC3)=O)[C@H]1[C@]2=CC=CC([N+]([O-])=O)=C2 [niguldipine-(S)-(+)],-12,-29.9,-10.5
CN(C)c1ccc(C(=C2C=CC(=[N+](C)C)C=C2)c2ccc(N(C)C)cc2)cc1,-12.9,-35.1,-13.1
OCCN1CCN(CCCN2c3ccccc3Sc3ccc(Cl)cc32)CC1,-36.5,3.78,4.08
O=C(Nc1ccc(S(=O)(=O)Nc2nccs2)cc1)C(c1ccccc1)c1ccccc1,-31.6,-2.35,-3.39
O=C1CCC(N2C(=O)c3ccccc3C2=O)C(=O)N1 (stereo not drawn) [thalidomide],-17.1,0.97,1.01
Nc1ccc2ncnc(NCCc3ccc(Oc4ccccc4)cc3)c2c1,20.9,-8.23,-2.79
O=C1Nc2ccc(Cl)cc2[C@@](C#CC2CC2)(C(F)(F)F)O1 [Efavirenz],0.88,-1.3,0.45
c1ccc2c(c1)CCC[C@H]2Nc1nc2ccccc2[nH]1,-34.6,-1.81,-0.405
CCCSc1ccc2[nH]c(NC(=O)OC)nc2c1 [Albendazole],3.53,6.7,-0.675
O=C1CC[C@H](N2Cc3cc(N4CCN(CC5CCN(c6ccc([C@@H]7c8ccc(O)cc8CC[C@@H]7c7ccccc7)cc6)CC5)CC4)ccc3C2=O)C(=O)N1,-15.2,2.17,9.37
C=CC(=O)Nc1cccc(Oc2nc(Nc3ccc(N4CCN(C)CC4)cc3)nc3ccsc23)c1 [Olmutinib],-18.2,-23.3,-7.07
Oc1cc(O)cc(/C=C/c2ccc(O)c(O)c2)c1 [piceatannol],6.73,-9.71,-2.98
Cc1ccc2c(=O)c3ccccc3n(CCCN)c2c1C,-12.2,-35.5,-14.4
CCCCCCCCCCCCCCCC[N+](C)(C)C,22.3,-33.4,-11.7
CCc1c2c(nc3ccc(OC(=O)N4CCC(N5CCCCC5)CC4)cc13)-c1cc3c(c(=O)n1C2)COC(=O)[C@]3(O)CC [Irinotecan HCl],-17.6,-35.4,-15.1
CCS(=O)(=O)N(C)[C@@H]1c2cc(C#N)ccc2OC(C)(C)[C@H]1O.CCS(=O)(=O)N(C)[C@H]1c2cc(C#N)ccc2OC(C)(C)[C@@H]1O (racemic) [chromanol-(+/-)],-29.6,1.25,0.645
Nc1nc(N)c2nc(-c3cccc(O)c3)cnc2n1,28.6,-10.5,-2.13
CO[C@@H]1[C@@H](OC2O[C@H](C)[C@@H](O[C@H]3C[C@@](C)(O)[C@@H](O)[C@H](C)O3)[C@H](N(C)C)[C@H]2O)[C@@H](CC=O)C[C@@H](C)[C@@H](O[C@H]2CC[C@H](N(C)C)[C@@H](C)O2)/C=C/C=C/C[C@@H](C)OC(=O)C[C@H]1O (stereo partly drawn),-29.9,-5.7,2.43

# Reference: the supplement of paper PMC12340641
